Source: the supplement of paper PMC6555819

What follows are sequences tested on RXRa homodimer (NR concentration 180 nM) (assay: PBM binding z-score (relative to random genomic background probes); higher = stronger binding; sequences stand for … in GC…GCGATTGACAGCGTAGAATGAAGG).
Method in brief: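 Probes were double-stranded and carried 34-nt variable regions with direct-repeat seeds, single-nucleotide variants, half-site ablations and random human genomic background sequences, printed on custom Agilent 4×180K protein-binding microarrays. Arrays were incubated 1 h with ligand-free nuclear receptor dimers in PBS pH 7.4, 2% milk, 0.02% Triton X-100, 1 mM DTT, 0.2 mg/mL BSA and 0.4 mg/ml salmon testes DNA. Antibodies against each partner (one per run) detected binding, and scanned fluorescence was regression-normalized. Binding z-scores use the random background probes as reference.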
GTACCGAGGTGAATAGGTCGTTGATGAGTAGGCG showed a PBM binding z-score of 2.11.
ATATGTAGGTTAGCTTGGGTCATTCAGACTAGGC showed a PBM binding z-score of 1.89.
Sequence TCATATAGGTAATACAGGTGAAAGTAGGCATCTA has a PBM binding z-score of 1.2.
With GCTGCTAGGTCAGGTTGGTCAGCTCACGGGTACG the PBM binding z-score was 1.28.
GCTTGTAGATCAAGGTTCAGAAAGACTAAGCTAA was tested, and the PBM binding z-score was 0.62.
Sequence CCTCGGAGGACTGAAGGTCAGAGCTGTCCGCTTT has a PBM binding z-score of 1.46.
ATCTCTAGGTAAAGATAGTTCAGTCAATGCAAAT was tested, and the PBM binding z-score was 0.151.
For GCGACTGAGGCATCAGCAGGTTACCATAACTTAA, the PBM binding z-score was -0.0735.
ACTAGTTGGTCAGCTGAGGTCACAGACAATTCGG was tested, and the PBM binding z-score was 4.37.
For AGAATGAGGTTATTAACATCAGGGAATTGCGGTC, the PBM binding z-score was 1.67.
CTACCAAGGTGAACAAAGTCGTTGATTACTATTC showed a PBM binding z-score of 0.378.
CCTACTGGGCCAAGGTCATGGATCAGTCAAAGCA gave a PBM binding z-score of 3.95.
With TCATATACGTAATACAGGTGAAAGTCGGCATCTA the PBM binding z-score was 1.3.
Work on ATCTCTAGGTAACCAAGTTCAGTGAGTGCCGAAC yielded a PBM binding z-score of 0.412.
In the case of TCAAGTAGGTTAGTCGGGGCATTCAGCCAACATA, the PBM binding z-score is reported as 0.586.
For TAGCCTAGGTCATTGGCCCAGTATAGTACGCATC, the PBM binding z-score was 2.56.
GCTAGTTGGTCAGTAAAAGTTCACACACCGGTCG gave a PBM binding z-score of 1.82.
GCTGCTAGGTCAGGTTGGTCCGCTAACGGGTACG was tested, and the PBM binding z-score was 0.839.
In the case of CCTAGTCGGTCAGGAGGTCACACACCGGATATGA, the PBM binding z-score is reported as 4.75.
With CGTCCAAAGTCAAGGTCAGTGAAAGAGACTCGAA the PBM binding z-score was 2.53.
Work on CCTCACGGGTCACGAGGTTATAGCACGACGAGCG yielded a PBM binding z-score of 6.4.
Sequence TCGAGTAGGTAAGTCGGGGCATTCAGCCAACATA has a PBM binding z-score of -0.331.
For CGTCCAAGGTGAAGGTCAGTGAAAGAGACTCGAA, the PBM binding z-score was 2.36.
In the case of TCATATAGCTAAATGCTAGGTGAAAGTCCGATCT, the PBM binding z-score is reported as 0.435.
CCTTACGGGTCAAGGATATAGCACGGGTGGTACG showed a PBM binding z-score of 4.68.
ACTATTAGTTGACTTAGGGTAACCGATACGACGC showed a PBM binding z-score of 0.525.
Work on CCTTATGGGTCAAGGTTATAGCACGGGTGGTACG yielded a PBM binding z-score of 3.78.
With TCATATAGGTAATACATGTGAAAGTCGGCATCTA the PBM binding z-score was 1.14.
For AGTCAAAGTTCAGGACGTGGTAACGTAAAGCACG, the PBM binding z-score was 2.67.
CCTACTGGGCCAAAGGTCAATGATTCCAATGCTC was tested, and the PBM binding z-score was 5.74.
With CATCCTAGGTCAGGGCCAGTATAGGAGGAACGTT the PBM binding z-score was 2.22.
ACTGACAGGTGATGAAGGTAACTCAGGCTATCAT was tested, and the PBM binding z-score was 0.16.
ACAGACAGGTGAGTGAAGATAACTCAGCTGGACG was tested, and the PBM binding z-score was 0.111.
ACTATTAGTTGAGACGAGGACAACCGATAGGTTG was tested, and the PBM binding z-score was 0.226.
For TCGAGTAGGTTAGTCGCGGCATTCAGCCAACATA, the PBM binding z-score was -0.0361.
CCTACTGGGCCATCAGGTCATTAATATCAACGTT showed a PBM binding z-score of 0.85.
CCGACTGGTGCAAAGGTTACCATACTCAGTACGA was tested, and the PBM binding z-score was 2.93.
Sequence TTACCAAGGTGAGGTGAGGTCGTTGATCCAACTC has a PBM binding z-score of 1.86.
In the case of CCGAGTAGGGTATGGGGCATTCAGGCAACGGTGA, the PBM binding z-score is reported as 0.102.
CCTGCTAGGTCGATGGTCAGCTAAAGCAGCTCGC was tested, and the PBM binding z-score was -0.11.
